# Compounds with a hit are over-represented: about 2.1% of the library has one in this group of screens.
# TDP-43 yeast inh: rescues yeast growth from TDP-43 toxicity; TDP-43 expressing yeast growth rescue, BacTiter-Glo, 24 h; 1.8% of 410,000 active; AID 652104; Potency, µM (doses to about 46.1 µM), without a hit: at the highest dose growth rescue (activation), most hits filed as activators; further: % of control where 0% means no effect; nearly all actives have a fitted effect of over 50% in size
#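 Yeast expressing TDP-43 (pregrown in raffinose, seeded at OD600=0.02 in galactose medium) exposed to compounds 24 hr at 30 deg C. Growth read by BacTiter-Glo luminescence; rescue of toxicity appears as increased signal.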
# FUS suppressor: FUS proteinopathy suppression in yeast. S. cerevisiae FUS-expressing, growth rescue, OD600, 24 h. Potency, µM (highest dose often 76.6 µM), actives largely listed as activators. 0.24% of 390,000 active. AID 1347120;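 further: plate controls were DMSO vehicle for no effect and reference control for full effect; nearly all actives have a fitted effect of over 55% in size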
#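 Yeast expressing FUS under galactose induction, OD 0.005 in 2% galactose medium; compounds in a dilution series, 24 h at 30C. Growth rescue by absorbance at 600 nm; CP55940 positive control, DMSO negative.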
# aSyn rescue: alpha-synuclein toxicity inhibition in yeast; 0.14% of 370,000 active; Yeast expressing alpha-synuclein, growth rescue, BacTiter-Glo, 24 h; Potency, µM (series often up to 46.1 µM), inactives show at the top dose growth rescue (activation), most hits filed as activators; further: % of control where 0% means no effect; nearly all actives have a fitted effect of over 65% in size
#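 Readout is rescue of growth in alpha-synuclein-expressing yeast, so inhibitors of toxicity appear as activators. Growth after 24 hr at 30 deg C in galactose medium is quantified by luminescence.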
# Abeta rescue: compounds reversing amyloid beta toxicity in yeast; yeast expressing A-beta42, growth rescue, OD600, 48 h; response scale: 0% DMSO, 100% iron-clioquinol control; 0.063% of 410,000 active; AID 1347071; Potency, µM (top dose mostly 46.1 µM), usual class: activators; further: nearly all actives have a fitted effect of over 55% in size
#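 Growth rescue measured by 600 nm absorbance after 48 h yeast culture at 30 C with compound. Values normalized between DMSO and an equimolar ferric chloride plus clioquinol control.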
# * = called active by the depositor; i = inactive; u = inconclusive; x = no result given; ! = not active in a repeat. The call rests on the fitted dose curve; in most records, active means well fitted curve in the direction sought with a large enough effect; inconclusive means small, poorly fitted or top-dose-only effect, or another doubt; inactive means no such curve, though single readings can be large; an effect the other way counts as inactive or inconclusive. Potency means the concentration at half of the fitted maximal effect.
SMILES,TDP-43 yeast inh,FUS suppressor,aSyn rescue,Abeta rescue
COC(=O)[C@@]12CCCCN1[C@H](c1ccc(-c3ccc(F)cc3)c(OC)c1)[C@@H]1C(=O)N(C)C(=O)[C@@H]12,16µM*,i,u,i
O=C(CSc1nc(Nc2ccccc2)c2ccccc2n1)c1ccc(Cl)cc1,19%,i,x,i
N#CC(c1ccc(Cl)nn1)c1ccc(Cl)cc1Cl (stereo unspecified),13µM*,i,14%,i
Cc1ccc(-c2nnc(-c3cccnc3)o2)cc1,5%,i,-1%,i
Cc1cc(-c2ccc([N+](=O)[O-])cc2)nc2ccccc12,-8%,i,-7%,i
O=C(N/N=C/c1ccccn1)c1[nH]c2ccc([N+](=O)[O-])cc2c1-c1ccccc1,27%,32µM*,u,i
CCOC(=O)c1sc(-c2ccccc2)cc1N,7.1µM*,i,16%,i
COc1ccccc1NS(=O)(=O)c1ccc(-c2cnc(C3CC3)o2)cc1,28%,i,27%,i
CCC(=O)OC1(C)C(=O)C=C2C=C(C3CC3)OC=C2C1=O (stereo unspecified),u,i,-11%,i
O=C(Cc1ccccc1)c1c[nH]c(C(=O)C(Cl)(Cl)Cl)c1,13µM*,i,3%,i
COc1cccc(C(=O)Nc2cccc(-c3ccccc3)c2)c1,18µM*,i,-1%,i
O=C(COc1ccccc1)Nc1nnc(-c2ccc(Cl)s2)o1,8.9µM*,i,18µM*,u
COc1cc(/C=C/c2ccnc3ccccc23)cc(OC)c1OC,x,x,-8%,x
CNC(=S)N/N=C/c1cc(C)ccc1C,12%,i,5%,u
CC1CCN(S(=O)(=O)N2CCC(C(=O)NCc3ccccc3Cl)CC2)CC1,24%,i,x,i
COc1ccccc1N1CCN(C(=O)c2ccc(-c3ccc(Cl)cc3)o2)CC1,16µM*,u,3%,i
CC(C)CN(CC(C)C)c1nc(-c2ccc(Cl)cc2)nc2ccccc12,35µM*,i,-2%,i
CC(=O)c1cc(-c2cccc(Cl)c2O)c(=O)n2c1CCC2,x,i,x,x
CCOC(=O)Cc1csc(NC(=O)COc2ccccc2)n1,-12%,i,-15%,i
Cn1c(COc2cccc3ccccc23)nnc1SCC(=O)OC1CCCCC1,25µM*,u,u,i
c1ccc(-c2nc(-c3cnc4ccccc4n3)cs2)cc1,x,x,-18%,x
CSc1nnc(-c2cccs2)n1C,-4%,i,-4%,i
CCCCN(C)C(=O)c1cc2cc3ccc(OC)cc3nc2s1,18µM*,i,-25%,i
CCOC(=O)CN1C(c2ccc(O)cc2)Nc2ccc(Br)cc2C1c1ccccc1 (stereo unspecified),20µM*,x,14%,i
COc1ccc(CC(=O)NCCc2csc(-c3ccc(C(F)(F)F)cc3)n2)cc1,11%,i,-4%,i
SMILES,TDP-43 yeast inh,FUS suppressor,aSyn rescue,Abeta rescue
Cc1ccc(-c2cc(C(=O)Nc3cccnc3)c3ccccc3n2)o1,-26%,3.2µM*,21%,i
COc1ccc(-c2cc(-c3nnc(SCc4cccc5ccccc45)n3N)[nH]n2)cc1,x,i,x,x
O=C(/C=C/c1ccc(F)cc1)c1ccccc1Br,16µM*,x,u,i
COc1ccc(NC(=O)c2cc(-c3cc(F)ccc3OC(C)C)n[nH]2)c(OC)c1,20µM*,i,1%,i
COc1ccc(-c2nc(CSCC(=O)N3CCN(c4cccc(C)c4)C(C)C3)c(C)o2)cc1OC (stereo unspecified),22µM*,u,8%,i
C=CCn1c(SCC(=O)Nc2cc3oc4ccccc4c3cc2OC)nnc1-c1cnccn1,17%,i,2%,i
O=[N+]([O-])c1ccc2c(c1)-c1ccccc1C2O (stereo unspecified),11µM*,i,5%,i
CCS(=O)(=O)N1CC(=O)N(c2ccc(Cl)cc2C)C(C)(C(=O)NC2CCCCCC2)C1 (stereo unspecified),15%,i,x,i
COc1ccccc1N1CCN(C(=O)c2oc3ccc(Br)cc3c2C)CC1,18µM*,i,4%,i
Cc1cccc(NC(=O)C2CCCN2S(=O)(=O)c2cccc3cccnc23)c1C (stereo unspecified),x,i,x,x
O[C@H](COc1ccccc1)CN1CCC(C(O)(c2ccccc2)c2ccccc2)CC1,x,i,x,x
O=C(c1cccc([N+](=O)[O-])c1)N1CCN(c2ccc(Cl)cc2)CC1,u,x,12%,i
CCOC(=O)Cn1cc(C(=O)c2cccs2)c2ccccc21,18µM*,i,-1%,i
NC(=O)c1oc2ccccc2c1NC(=O)CCc1ccccc1,11µM*,i,1%,i
Cn1cccc1C=NNC(=O)c1cc(-c2ccc(Cl)cc2)n[nH]1,x,i,x,x
O=C(c1cnc(Cl)c(Cl)c1)N1CCC(Cc2ccccc2)CC1,13µM*,i,10%,i
CCN(c1ccccc1)c1cc(C)nc2ncnn12,10%,i,-4%,i
COc1ccc(Nc2nc(N3CCOCC3)nc(N3CCOCC3)n2)cc1Cl,16µM*,i,4%,i
O=C(Nc1cccn(Cc2c(Cl)cccc2Cl)c1=O)C1CC1,u,i,-15%,i
Cc1ccc(C(=O)Nc2nccc(-c3cccs3)n2)cc1,13µM*,i,-1%,i
CCN(C(=O)CSc1nc(-c2ccccc2)no1)c1cccc(C)c1,16%,i,x,i
CCCCCSc1nc2c(c(=O)[nH]c(=O)n2C)n1C,3%,i,0%,i
Cc1ccccc1OCC(=O)NCC(=O)OCC(=O)c1ccc(Br)cc1,x,x,1%,x
CCOc1ccccc1CNC(=O)C1CCN(Cc2cc3ccccc3n2Cc2ccccc2)CC1,10%,i,x,i
C=CCn1c(C)cc(C(=O)CSc2nc3ccccc3c(=O)[nH]2)c1C,10µM*,i,2%,i

# Source: PubChem BioAssay
